“And” between values parts separate entries of the source, which are not always exact repeats. Equal values may be shown once. Records with an inconclusive call do not appear. Where a structure was tested more than once in an assay, its records may differ in their call. Values without a mark were called inactive. The source made the active and inactive calls. Calls follow the shape of the dose curve; as a rule, active = well fitted inhibition curve with a large enough effect; inconclusive = small, poorly fitted or top-dose-only effect; inactive = flat fitted curve, though single readings scatter.
% is scaled to controls: 0 for no effect and ±100 for the full control effect; potency is read from the fitted curve at half-maximal effect.

The assay concerns HEK293. The experiment in a line: Cytotoxic Profiling of Annotated Libraries Using Quantitative High-Throughput Screening (AID 1296008). Also: nearly all actives have a fitted effect of over 60% in size. Conditions: Five cell lines viability, CellTiter-Glo ATP luminescence, 48-72 h; max response: hits give low values. An excerpt:
Cell-based phenotypic screening is a commonly used approach to discover biological pathways, novel drug targets, chemical probes and high-quality hit-to-lead molecules. Many hits identified from high-throughput screening campaign are ruled out through a series of follow-up potency, selectivity/specificity, and cytotoxicity assays. Prioritization of molecules with little or no cytotoxicity for a more in-depth downstream evaluation influence the future direction of projects, so cytotoxicity profiling of the screening libraries at early stage is essential for increasing the likelihood of candidate success. […] For the annotated library, we also examined the primary targets and mechanistic pathways regularly associated with cell death. To our knowledge, this is the first study to use high-throughput screening to profile large libraries for cytotoxicity assessment in both normal and cancer cell lines. In summary, the results generated here constitutes a valuable resource for the scientific community and provides insight on identifying cytotoxic compounds with particular mechanisms of action, and prioritizing compounds with suitable cytotoxicity profile for further evaluation.
A pintool (Kalypsys) was used to transfer 23 nL of compound solution to the 1536-well assay plates. After 48 or 72 hr incubation at 37 degree Celsius, 5% CO2 and 95% humidity, 2.5 uL of CellTiter-Glo (Promega) was dispensed into each well using a dispenser (Aspect Automation, St. Paul, MN) with solenoid valves (Lee Valves, Westbrook CT). Plates were left at room temperature for 10 min before imaging the ATP-coupled luminescence using a ViewLux microplate imager (PerkinElmer, Waltham, MA).
(ATP-based viability assays read luminescence as a measure of living cells.)
In the case of `COC(=O)Nc1nc2ccc(Sc3ccccc3)cc2[nH]1`, the Potency was 473 nM (active) and 1.32 µM (active).
The same measure, in the same setting: as for `CN(C)c1ccc(C(=C2C=CC(=[N+](C)C)C=C2)c2ccc(N(C)C)cc2)cc1`, the figure is 237 nM (active) and 105 nM (active).
Consider `Cc1nnc(C(=O)NC(C)(C)c2nc(C(=O)NCc3ccc(F)cc3)c(O)c(=O)n2C)o1`, for which the max response is -1.41% and 1.54% and -3.51%.
Consider `COc1nc(N)nc2c1ncn2[C@@H]1O[C@H](CO)[C@@H](O)[C@@H]1O`, for which the compound was classed as inactive.
As to `CC(C(=O)O)c1ccc2c(c1)CC(=O)c1ccccc1S2` (stereo unspecified), the max response is -0.0676% and -6.42% and 0.0288%.
Same read-out and setting: as for `CC(C)OC(=O)C(C(=O)OC(C)C)=C1SC=CS1`, the figure is -6.55%.
On to `COc1cc2nc(N3CCCN(C)CC3)nc(NC3CCN(Cc4ccccc4)CC3)c2cc1OC`, for which the Potency is 6.62 µM (active).
Consider `CCN1CCCC1CNC(=O)c1cc(S(N)(=O)=O)ccc1OC` (stereo unspecified), for which the max response was -9.26%.
For the compound `C#CCN[C@@H]1CCc2ccccc21`, the outcome was inactive and the max response was -23.7%.
Consider `CCOCC(O)COc1ccc(NC(=O)CC[S+](C)C)cc1` (stereo unspecified), for which the max response is -1.76% and 3.69%.
Consider `CCn1cc(C(=O)O)c(=O)c2cc(F)c(N3CCN(C)CC3)cc21`, for which the compound was classed as inactive and the max response is 0.679%.
In the case of `COc1cnc(NS(=O)(=O)c2ccc(N)cc2)nc1`, the outcome was inactive.
Turning to `COc1cc2ncnc(Nc3cccc(Cl)c3)c2cc1OC`, the Potency was 0.372 µM (active).
As for `COc1ncnc(NS(=O)(=O)c2ccc(N)cc2)c1OC`, the Potency is 3.32 µM (active) and the compound was classed as inactive.
For `CCCOc1ccc(C(=O)OCCN(CC)CC)cc1N`, the outcome was inactive and the max response was -0.795%.
In the case of `O=c1cc(O)c(Cl)c[nH]1`, the max response is 3.54% and 0.705%.
For `COCCCOc1cc(C[C@@H](C[C@H](N)[C@@H](O)C[C@H](C(=O)NCC(C)(C)C(N)=O)C(C)C)C(C)C)ccc1OC`, the compound was classed as inactive.
As to `COc1cc([C@@H]2c3cc4c(cc3[C@H](O)[C@H]3COC(=O)[C@H]23)OCO4)cc(OC)c1OC`, the max response is -87.1% and the Potency was 0.0422 µM (active).
`CCOC(=O)[C@H](CCc1ccccc1)N[C@H]1CCc2ccccc2N(CC(=O)O)C1=O`: the Potency was 18.7 µM (active).
For the compound `CC(=O)CC(c1ccccc1)c1c(O)c2ccccc2oc1=O` (stereo unspecified), the outcome was inactive.
As to `CN1CCN(c2c(F)cc3c(=O)c(C(=O)O)cn4c3c2OCN4C)CC1`, the compound was classed as inactive and the max response was -2.04%.
`NCCCC(O)(P(=O)(O)O)P(=O)(O)O`: the max response is -8.5% and -22.9%.
Regarding `CCCCCCNC(=O)n1cc(F)c(=O)[nH]c1=O`, the Potency was 7.5 µM (active) and 13.2 µM (active).
Consider `CNS(=O)(=O)CCc1ccc2[nH]cc(C3CCN(C)CC3)c2c1`, for which the call was inactive; the max response was -3.79% and -10.1%.
For the compound `CC(N)C12CC3CC(CC(C3)C1)C2` (stereo unspecified), the max response was -21.7% and 2.38%.
`C[C@@H]1CN(c2c(F)c(N)c3c(=O)c(C(=O)O)cn(C4CC4)c3c2F)C[C@H](C)N1`: the outcome was inactive.
With `Cn1nnc2c(C(N)=O)ncn2c1=O`, the max response is 1.76% and -7.24%.
With `O=C(O)CCn1c2c(c3ccccc31)C[C@H](NS(=O)(=O)c1ccc(F)cc1)CC2`, the compound was classed as inactive; the max response is 3.39% and -17.8%.
On to `COc1cc2c(Nc3ccc(Br)cc3F)ncnc2cc1OCC1CCN(C)CC1`, for which the Potency was 26.4 µM (active) and the max response was -4.93%.
`CC1=C(C(=O)O)N2C(=O)[C@@H](NC(=O)C(N)c3ccccc3)[C@H]2SC1` (stereo partly specified): the max response was -2.36%.
With `CN(CCOc1ccc(CC2SC(=O)NC2=O)cc1)c1ccccn1` (stereo unspecified), the max response is 2.68% and the compound was called inactive.
